Calls of active or inactive are those of the source. Calls come from the whole dose curve; as a rule, active = well fitted inhibition curve with a large enough effect; inactive = no such curve, though single readings can be large or run the other way.
Biological target: 4'-phosphopantetheinyl transferase ffp (Bacillus subtilis) (UniProt Q9F4F7)
Assay: Inhibitos of Bacillus subtilis Sfp phosphopantetheinyl transferase (PPTase): Dry Powder Followup
Conditions: purified Sfp PPTase enzyme assay, dry powder retest
Text: The covalent attachment of a phosphopantetheinyl (4'-PP) arm to a variety of synthases and other proteins is a key posttranslational protein modification. The 4'-PP is installed on the proteins post-translationally from coenzyme A (CoA) on a conserved serine residue by action of phosphopantetheinyl transferase (PPTase) enzymes. Phosphopantetheinylation is essential for synthase activity, and removal of the PPTase gene precludes natural product synthesis in microorganisms, or in the case of fatty acid biosynthesis, renders the organism unviable. PPTase enzymes belong to a distinct structural superfamily. Within bacteria, these enzymes are grouped into two classes based upon primary structure, the AcpS-Type and Sfp-Type PPTases.
Sfp-type PPTases, corresponding to an activator of surfactin production in Bacillus subtilis, are responsible for modifying type I polyketide and nonribosomal peptide synthases of prokaryotes. Sfp-type PPTases are responsible for the activation of a variety of pathogen-associated virulence factors. Among these compounds are toxins such as mycolactone from Mycobacterium ulcerans, siderophores such as vibriobactin from Vibrio cholerae or mycobactin from Mycobacterium tuberculosis, as well as the mycolic acids which form the waxy cell wall of Mycobacteria. The biosyntheses of these natural products are considered attractive targets for drug design.
In search of small molecule Sfp-PPTase inhibitors, a fluorescence quenching assay was developed for detection of Bacillus subtilis Sfp-PPTase enzymatic activity in a miniaturized high-throughput format. The consensus ybbr acceptor peptide DALEFIASKLA was N-terminally labeled with Black Hole Quencher-2 (BHQ-2) and used in combination with rhodamine-labeled coenzyme A as a co-substrate.
Inhibition of Sfp-PPTase was detected by recording the fluorescence intensity change over a 30-minute reaction period at a 525 nm excitation and 598 nm emission. Reagents were supplied by Michael Burkart and Timothy Foley, University of California at San Diego.
This assay is a followup of dry powder purchasing, QC'ing of samples and retesting in the primary screening protocol.
Assay Buffer: 50 mM Hepes-Na pH 7.6, 10 mM MgCl2, 0.01% Nonidet P-40, and 0.01% BSA.
3 uL of Sfp-PPTase enzyme (final concentration 15 nM) and 1 uL of substrate mixture (final concentration for rhodamine-CoA and BHQ-2-YbbR 5 uM and 12.5 uM, respectively) dispensed in columns 1, 2, 5 - 48. Columns 1 and 2 used to generate neutral control (uninhibited reaction)
Three uL of reagents, consisting of buffer (in columns 3 and 4 as negative control) and Sfp-PPTase (in columns 1, 2, 5 - 48) were dispensed into 1,536-well Greiner black solid bottom plate. Compounds (23 nL) were transferred via Kalypsys pintool equipped with 1,536-pin array. The plate was incubated for 15 min at room temperature, followed by the addition of 1 uL substrate to start the reaction. The plate was then centrifuged at 1000 rpm for 15 seconds, and the fluorescence intensity recorded on a ViewLux High-throughput CCD imager (Perkin-Elmer) using standard BODIPY optics (525 nm excitation and 598 nm emission). The plate was then incubated for 30 minutes, and a second read on the ViewLux was performed. The fluorescence intensity difference over the 30-minute period was used to calculate the respective reaction rate for each well.

Chain of 4'-phosphopantetheinyl transferase ffp (Bacillus subtilis) (Q9F4F7 whole entry, looked up): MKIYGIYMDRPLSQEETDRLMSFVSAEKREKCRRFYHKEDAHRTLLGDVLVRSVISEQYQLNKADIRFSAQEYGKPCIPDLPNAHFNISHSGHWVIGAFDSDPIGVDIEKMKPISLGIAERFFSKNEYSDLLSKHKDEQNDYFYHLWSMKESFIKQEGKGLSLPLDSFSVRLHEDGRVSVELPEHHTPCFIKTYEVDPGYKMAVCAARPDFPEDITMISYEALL

Potency, active:
COc1ccc(OC)c(Nc2nc(=O)c3cccnc3s2)c1 13.2 µM
Clc1ccccc1-c1nnc2n1N/C(=C/Cc1ccccc1)S2 2.96 µM
O=C(CSc1ncnc2sc3c(c12)CCCCC3)NCc1ccco1 23.5 µM
S=C(Nc1ccccn1)c1ccccn1 26.4 µM
FC(F)(F)C1CCCN(c2nsc3ccccc23)C1 (centres undefined) 2.35 µM
C(/Cc1ccccc1)=C1\Nn2c(Cn3cnc4ccccc43)nnc2S1 21 µM
C(=C1\Nn2c(COc3ccccc3)nnc2S1)/c1ccccc1 5.27 µM
CCOC(=O)c1nc(NCc2ccccc2)sc1C 16.7 µM
CN(C)c1ccc(C(=S)N2CCN(Cc3ccccc3)CC2)cc1 5.27 µM
CCOC(=O)c1cc(-c2ccccc2)sc1NC(=O)c1ccc(OC)cc1 23.5 µM
COC(=O)Nc1sc2c(c1C(N)=O)CCC(C)C2 (centres undefined) 26.4 µM
CCOC(=O)c1c(-c2ccc(C)o2)csc1NC(=O)CSc1nnnn1-c1ccccc1 2.35 µM
O=C(CSc1nc2scc(-c3ccco3)c2c(=O)n1-c1ccccc1)NCC1CCCO1 (centres undefined) 3.32 µM
Cc1ccnc(NC(=S)N2CCN(c3cccc(C(F)(F)F)c3)CC2)c1 14.8 µM
c1csc(-c2nn3c(C4COc5ccccc5O4)nnc3s2)c1 (centres undefined) 21 µM
O=C(/C=C/c1ccccc1)Nc1cccc(S(=O)(=O)Nc2ccccc2F)c1 0.527 µM
Nc1c(C(=O)Nc2ccccc2F)sc2nc(-c3ccco3)ccc12 10.5 µM
COC(=O)c1c(NC(=O)COC(=O)c2ccc(Cl)cc2[N+](=O)[O-])sc2c1CCCCC2 37.3 µM
CCC(C)(C)n1nnnc1C(c1ccc(O)c(OC)c1)N1CCc2ccccc2C1 (centres undefined) 21 µM
CCN1CCN(C(=S)c2ccc(O)cc2)CC1 2.35 µM
Cc1ccc(C2=CSC(NC(=O)CSc3nncn3C)=NN2)cc1 21 µM
O=C(CSc1ccccc1)Nc1nnc(COc2ccc(Cl)cc2)s1 6.63 µM
O=C(Nc1nnc(COc2ccc(Cl)cc2)s1)c1ccco1 14.8 µM
CCc1c(C)sc(NC(=O)C2CCCCC2C(=O)O)c1C(N)=O (centres undefined) 2.35 µM
COC(=O)c1sc(NC(=O)c2cc(-c3ccccc3)nc3ccccc23)c(C#N)c1C 5.91 µM
O=C(CN1C(=O)CC(c2ccco2)Sc2ccccc21)Nc1ccccc1F (centres undefined) 26.4 µM
CCOC(=O)c1c(C)[nH]c(C2=CSC(=NC3CC3)NN2)c1C 18.7 µM
CC(C)(C)Cc1nnc(NC(=O)CSc2ccccc2)s1 5.91 µM
CCOC(=O)c1c(NC(=O)c2ccccc2Cl)sc2c1CCc1ccccc1-2 2.64 µM
CCOC(=O)c1c(-c2ccc(OC)cc2)csc1NC(=O)C1CCCO1 (centres undefined) 14.8 µM
O=C(Nc1nnc(COc2ccc(Cl)cc2)s1)c1cccs1 18.7 µM
CNC(=O)c1c(N)sc2c1CCCCC2 8.35 µM
Cc1nc(SCC(=O)c2ccc(F)cc2)n[nH]1 83.5 µM
O=C(Nc1ccc(F)cc1)C1=CC(=O)N2CCN=C2S1 11.8 µM

— PubChem BioAssay AID493214 (National Center for Advancing Translational Sciences (NCATS), 2011)
